# Measured values reported in PubChem BioAssay AID588342 (National Center for Advancing Translational Sciences (NCATS), 2011).
# Hit rate of the full screen: of about 360,000 compounds, about 25,000 (6.9%) were called active. Another 9% or so got no clear call; they are omitted. The list comes from a sample in which actives are over-represented; it also holds similar structures and randomly drawn compounds. Unmarked numbers belong to inactive results. Calls come from the whole dose curve; as a rule, active = well fitted inhibition curve with a large enough effect; inconclusive = small, poorly fitted or top-dose-only effect; inactive = flat fitted curve, though single readings scatter.
# Molecular target: Luciferin 4-monooxygenase (Photinus pyralis) (UniProt P08659)
# Assay: qHTS profiling assay for firefly luciferase inhibitor/activator using purifed enzyme and Km concentrations of substrates (counterscreen for miR-21 project); note: nearly all actives have a fitted effect of over 55% in size;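 for activity change, negative = inhibition: plate controls were vehicle for no effect and reference inhibitor for full effect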
# Conditions: purified FLuc, luminescence inhibition; series mostly up to 57.5 µM; activity change, negative = inhibition: at the top concentration
# Text: MLPCN Grant: 1 R21 NS059478-01 (miR-21 grant) Assay Provider: NCGC NCGC Assay Overview: Firefly (Photinus pyralis) luciferase is one of the most commonly used transcriptional reporters for a number of reasons. It is considered one of the more dynamically responsive reporters -that is, responsive to changes in reporter transcription - as it requires no post-translational modifications and is enzymatically active directly after protein synthesis (Wood, 1998). Additionally, the half-life of the luciferase protein is short relative to other reporter-gene products (Wood, 1995). Whereas reporters with long half-lives potentially allow for increased signal due to accumulation of reporter-gene product, once accumulated in the cell, dynamic changes in reporter-gene expression may be difficult to detect(Fan and Wood, 2007; Almond et al., 2004). It has been shown that wild-type P. pyralis luciferase has a half-life of approximately […] hours in mammalian cells (Thompson et al., 1991). Firefly luciferase reporter-gene assays are also generally considered one of the most sensitive assay types (Wood, 1995; Wood, 1998). Although light produced in a bioluminescence reaction is of lower intensity than that produced during fluorescence emission, this is offset by little to no background light inherent to luminescent assays. Thus the luciferase reporter can be expressed at much lower levels than fluorescent proteins while still providing robust signal. # However, it was initially observed, in 1991, by Thompson et al., that compounds that resemble the substrates of firefly luciferase (FLuc) can act as competitive inhibitors of the enzyme, and that these compounds, upon interaction with luciferase in the cell, can actually stabilize the protein and increase its half-life. Accumulated intracellular FLuc protein can be measured as an increase in luminescence signal, upon addition of detection reagents (which contain high concentrations of FLuc substrates) commonly used in high-throughput screening. In cell-based reporter gene assays that use FLuc as the reporter gene to quantitate the potential influence of a given compound against the target biology, this apparent increase in luminescence can mistakenly be interpreted as identification of a compound that is active against the target of interest. This is the case for the miR-21 FLuc reporter gene assay used to identify inhibitors of the miR-21 pathway (PubChem AID 2289) - compounds of interest will inhibit miR-21 biogenesis/expression or activity, and are identified by causing an increase in luminescence, due to increased FLuc translation. However, FLuc inhibitory compounds that stabilize the FLuc protein will give an identical read-out, making it difficult to distinguish compounds that are active against the target from those active against FLuc. Previous profiling work to determine the prevalence of compounds that affect FLuc enzymatic activity (PubChem AID 411) identified that ~3% of the MLSMR library (then at ~72K) inhibited FLuc. […] Since the MLSMR had grown to ~350K compounds, and since it was expected that a significant percentage of compounds found active in the miR-21 FLuc assay would be FLuc inhibitors, the library was screened for activity against FLuc using a biochemical assay of purified FLuc and KM concentrations of FLuc substrates (D-luciferin and ATP).
# NCGC Assay Protocol Summary: Reagents: 50mM Tris acetate, pH 7.5; 10mM Mg acetate; 10uM D-luciferin (Sigma #L9504); 10uM ATP; 0.01% Tween-20; 0.05% BSA; 10nM P. pyralis luciferase (Sigma #L9506) Control compounds used were two known firefly luciferase inhibitors (compounds (2) and (5) in Auld et al., 2010), and DMSO. […]
# Luciferin 4-monooxygenase (Photinus pyralis), sequence (P08659 whole entry, looked up): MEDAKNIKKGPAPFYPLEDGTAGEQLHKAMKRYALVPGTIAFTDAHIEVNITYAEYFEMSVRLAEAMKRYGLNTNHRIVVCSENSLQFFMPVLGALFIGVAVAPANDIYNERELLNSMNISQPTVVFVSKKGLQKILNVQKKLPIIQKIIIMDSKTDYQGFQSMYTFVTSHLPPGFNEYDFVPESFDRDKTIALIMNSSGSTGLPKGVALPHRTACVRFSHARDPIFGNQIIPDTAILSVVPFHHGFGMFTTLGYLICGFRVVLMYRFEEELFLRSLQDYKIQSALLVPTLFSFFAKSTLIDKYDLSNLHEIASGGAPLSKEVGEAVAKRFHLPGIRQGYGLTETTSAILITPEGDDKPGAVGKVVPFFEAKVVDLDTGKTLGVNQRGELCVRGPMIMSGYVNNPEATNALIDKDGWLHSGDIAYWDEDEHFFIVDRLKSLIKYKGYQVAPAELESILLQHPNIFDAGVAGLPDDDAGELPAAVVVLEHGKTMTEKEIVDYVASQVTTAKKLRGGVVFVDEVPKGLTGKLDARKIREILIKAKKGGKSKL
Compound,"activity change, negative = inhibition [%]",Potency
COc1ccccc1CNC(=O)c1cc(=O)c2ccccc2o1,-11.9,–
CCCCCCC(=O)Nc1nc(C)c(-c2csc(Nc3cc(Cl)ccc3OC)n2)s1,3.19,–
Cc1cc(C)cc(OCC(=O)Nc2nc(-c3ccc(F)cc3)ns2)c1,-13.9,–
CCS(=O)(=O)c1nc(S(=O)(=O)c2ccc(C)cc2)c(NCc2ccc(Cl)cc2)s1,-6.34,–
CC(C)c1ccc(Nc2nnc(SCC(=O)c3nnc(-c4ccccc4)o3)s2)cc1,–,10.7 µM (active)
Nc1c(C(=O)NCc2ccccc2)sc2nc3c(cc12)C(=O)CCC3,2.35,–
CC(O)c1ccc(OCCN(C)c2ccccn2)cc1 (stereo not given),–,15.1 µM (active)
COC(=O)CN(c1nc(C)c(Cl)c(OC)n1)S(=O)(=O)c1ccc(C)cc1,0.585,–
COC(=O)c1ccc(C)c(NC(=O)C2CC(=O)N(C3CCCC(C)C3C)C2)c1 (stereo not given),2.82,–
O=C(Nc1ccccc1Cl)N1CCC(CN2CCCC2)CC1,-1.17,–
Cc1oc2ncnc(N3CCCCC3)c2c1C(=O)N1CCN(c2cccc(Cl)c2)CC1,-3.14,–
COc1cccc(-c2cc(C(=O)Nc3ccc(C)cc3)[nH]n2)c1,-11.6,–
O=C(Cc1ccccc1)NNC(=O)C1CCN(c2ncccn2)CC1,-1.06,–
COc1cc(/C=N/NC(=O)CCc2n[nH]c(=O)[nH]c2=O)ccc1O,-13.2,–
CCC(=O)N1CCCc2ccccc21,-1.02,–
O=C(O)c1ccc(Cn2c(SCc3ccc(F)cc3)nc3ccncc32)cc1,–,16.9 µM (active)
Cc1cc(/C=N/NC(=O)CC2(C)OCCO2)c(C)n1-c1ccc(Cl)c(Cl)c1,-5.09,–
Cc1ccc(-c2csc(NC(=O)c3cccs3)n2)cc1,–,10.7 µM (active)
CCc1cc(C(c2ccccc2OC)N2CCOCC2)c(NC(=O)c2ccccc2)s1 (stereo not given),-1.35,–
Cc1cc(OC(C)C(=O)Nc2sc3c(c2C(N)=O)CCCC3)ccc1Cl (stereo not given),-2.53,–
C=CCn1c(SCC(=O)NC(=O)Cc2ccccc2)nc2ccccc2c1=O,2.08,–
O=C(NC1CC(=O)N(c2ccc(F)cc2)C1)C1CCCCC1 (stereo not given),1.54,–
COC(=O)c1cc(NC2c3ccccc3C(=O)N2c2ccc(Cl)cn2)cc(C(=O)OC)c1 (stereo not given),–,6.01 µM (active)
Cc1cccc(OCC(=O)NCCCNC(=O)c2ccccn2)c1,-1.63,–
CSc1ncccc1C(=O)Nc1ccc(C)cn1,-0.899,–

Compound,"activity change, negative = inhibition [%]",Potency
Cc1ccccc1NC(=O)CSc1ccc2nnc(-c3ccccn3)n2n1,-2.1,–
COc1ccc(C)cc1NC(=O)c1ccc(-c2ccc(C(C)=O)cc2)o1,-11.1,–
Cc1cc(C)cc(NC(=O)CSc2nc(=O)n(CCN3CCOCC3)c3c2CCC3)c1,-2.95,–
O=C(Nc1ccncc1)c1ccc([N+](=O)[O-])cc1Cl,-8.87,–
COc1ccc(NS(=O)(=O)c2ccc(C)c(C(=O)NNC(=O)c3csc(N4CCOCC4)n3)c2)cc1,-19.7,–
CCCCNC(=O)c1cc(-c2ccc(Cl)c(Cl)c2)on1,2.84,–
COc1ccc(CCNC(=O)c2cc(=O)c3c(C)cc(C)cc3o2)cc1OC,-16.7,–
COc1ccc(CCNc2nc(-c3ccc(Cl)cc3)cc(C(F)(F)F)n2)cc1OC,0.231,–
Cn1c(NC(=O)c2ccc3c(c2)OCO3)cc(=O)n(C)c1=O,0.456,–
N=c1oc2ccccc2cc1C(=O)N/N=C/c1ccccc1,–,1.35 µM (active)
CCNC(=O)c1cnn(-c2ccccc2)c1-c1ccccc1,-2.26,–
CCOC(=O)c1cc(-c2ccccc2C)n(Cc2cc(C)no2)n1,-3.14,–
Cc1c(CCC(=O)O)c(=O)oc2c(C)c(OCc3ccccc3Cl)ccc12,-3.32,–
Cc1cc(NC(=O)CSc2nc(=O)cc(N)n2-c2ccc(F)cc2)no1,-2.26,–
COc1ccc(OC)c(S(=O)(=O)Nc2c(C)nn(C)c2C)c1,6.12,–
COc1ccc(Nc2nc(=O)[nH]nc2C)cc1,10.5,–
CCN(CC)C(=O)c1sc2nc(-c3ccccc3)ccc2c1N,–,5.36 µM (active)
CCN1C(=O)c2ccccc2S(=O)c2ccc(C(=O)NCc3ccc(F)cc3)cc21 (stereo not given),1.08,–
CC1(C)CC(=O)C=C(c2cccc3c2Oc2ccccc2S3)C1,-3.41,–
Cc1ccccc1-n1c(SCC(=O)NCc2cccs2)nnc1-c1ccncc1,-0.77,–
CC(C)c1cc(C(=O)N/N=C/c2ccoc2)c(O)c(C(C)C)c1,5.96,–
O=C(NCCc1ccccc1)c1ccc2c(c1)N(Cc1ccccc1)CCS2,-4.39,–
CCCCOC(=O)/C(C#N)=C/c1ccc(-c2cccc(C(F)(F)F)c2)o1,3.51,–
Cc1ccc(C(=O)N/C(=C/C=C/c2ccccc2)C(=O)NCc2ccco2)cc1,-6.44,–
COc1ccc(OC)c(CCNC(=O)CCCn2c(=O)c3cccn3c3cccnc32)c1,-0.342,–
